Reference: PubChem BioAssay AID686978 (National Center for Advancing Translational Sciences (NCATS), 2013)
In all, about 420,000 compounds went through this assay and about 64,000 (15%) were called active. Another 27% or so got no clear call; they are omitted. These entries were drawn from the full list. A number with no mark means an inactive call. Calls follow the shape of the dose curve; as a rule, active = well fitted inhibition curve with a large enough effect; inconclusive = small, poorly fitted or top-dose-only effect; inactive = flat fitted curve, though single readings scatter.

Assay: qHTS for Inhibitors of human tyrosyl-DNA phosphodiesterase 1 (TDP1): qHTS in cells in absence of CPT; also: nearly all actives have a fitted effect of over 55% in size
Settings: DT40 Tdp1-/- hTDP1 cells, no CPT, ATP luminescence, 48 h; activity change, negative = growth inhibition: at 46.2 µM (top of the series)
Outline: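 Growth of hTDP1-complemented DT40 Tdp1-knockout cells is measured by ATP luminescence after at least 48 hr compound exposure at 37 °C, with DMSO substituting for the 20 nM CPT used in the parallel screen.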
% is scaled to controls: 0 for no effect and ±100 for the full control effect; potency is read from the fitted curve at half-maximal effect.

Row | SMILES | activity change, negative = growth inhibition [%] | Potency
1 | CC(C)CN(CC(C)C)CC(O)CN(c1ccccc1)S(=O)(=O)c1ccccc1[N+](=O)[O-] (stereo not drawn) | – | 23.1 µM (active)
2 | Cc1cn(C)c(CC(=O)NCc2ccc(Cl)cc2)c1C(=O)O | 10.2 | –
3 | O=c1[nH]c2ccccc2s1 | -20.8 | –
4 | O=C(CN1C(=O)NC2(CCCCCC2)C1=O)NCc1ccc(F)cc1 | 3.82 | –
5 | O=[N+]([O-])c1cccc(Nc2c3ccccc3nc3ccccc23)c1 | – | 16.4 µM (active)
6 | Cc1csc(Nc2ccc(Cl)cc2)[n+]1-c1ccc(Cl)cc1 | – | 25.9 µM (active)
7 | CC(C)(C)C(=O)CSc1nc2ccccc2o1 | -1.1 | –
8 | Cc1ccc2c(CSc3nncs3)cc(=O)oc2c1 | -5.24 | –
9 | CC(C)(C)NC(=O)NC(=O)COC(=O)Cc1ccc(Cl)cc1Cl | -0.501 | –
10 | COc1ccc(C(=O)NCCn2nc(C)cc2C)cc1OC1CCN(C(C)=O)CC1 | -18.1 | –
11 | COn1c(=O)c(=O)n(OC)c2ccccc21 | -4.75 | –
12 | CCN(CC)CCNC(=O)c1ccc(NC(=O)c2cc(-c3ccncc3)nc3ccccc23)cc1 | – | 23.1 µM (active)
13 | COc1c(C=O)c(CCN(C)C(=O)c2ccc(F)cc2)cc2c1OCO2 | -2.12 | –
14 | COc1ccc(C(=O)OCC(=O)NCCCc2ccccc2)cc1OC | -25.8 | –
15 | COc1cc(OC)cc(-c2sc3ccc(OC)cc3c2-c2ccc3cc[nH]c3c2)c1 | -9.7 | –
16 | COc1cccc(CN2C(=O)CCC2(C)C(=O)NC2CCCCCC2)c1 (stereo not drawn) | -15.5 | –
17 | O=C(c1ncn2c1c(=O)[nH]c1ccccc12)N1CCc2ccccc2C1 | -20.7 | –
18 | CNC(=O)NC(=O)C(OC(=O)c1cccc(S(=O)(=O)N2CCCCC2)c1)c1ccccc1 (stereo not drawn) | -15 | –
19 | CCCNc1ncnc2sc(C)c(C)c12 | – | 13 µM (active)
20 | CCN(CC)Cc1c(C(=O)OC)nnn1-c1nonc1N | -9.48 | –
21 | Cc1ccc(CN2CCC(n3nccc3NC(=O)CCCc3ccccc3)CC2)o1 | -21.2 | –
22 | O=C(CCCn1c(=O)[nH]c2cc(Cl)ccc2c1=O)NCCN1CCN(c2ccccc2)CC1 | – | 23.1 µM (active)
23 | COc1cc(-c2noc(-c3ccc(N4CCCC4)c([N+](=O)[O-])c3)n2)cc(OC)c1OC | -8.7 | –
24 | CCn1c(=O)cc(OCC(=O)NCCCN2CCN(c3cccc(Cl)c3)CC2)c2ccccc21 | – | 20.6 µM (active)
25 | COc1ccc(C(C)=O)cc1COC(=O)Cn1cnc2ccccc2c1=O | -0.295 | –
26 | CCc1nnc(NC(=O)CSc2nc3ccccc3c(=O)n2CCCOC)s1 | -14.5 | –
27 | CCc1ccc(S(=O)(=O)Nc2ccc(C)c(NS(C)(=O)=O)c2)cc1 | -1.78 | –

Row | SMILES | activity change, negative = growth inhibition [%] | Potency
28 | OCC(O)CN(c1ccccc1)c1ccccc1 (stereo not drawn) | -27.7 | –
29 | Cc1cc(NC(=O)COC(=O)COc2ccc(Cl)cc2C)c([N+](=O)[O-])cc1C | -40.4 | –
30 | Cc1cc(NC(=O)CSc2ncc(C(F)(F)F)cc2Cl)no1 | -18.9 | –
31 | O=C(CSc1cccc[n+]1[O-])c1ccc(-c2ccccc2)cc1 | – | 0.82 µM (active)
32 | CCSc1nnc2c(n1)OC(c1ccc(OCC(=O)O)cc1)Nc1ccccc1-2 (stereo not drawn) | -18 | –
33 | Cc1cccc(-n2ccnc2SCC(=O)Nc2cccc3ccccc23)c1C | – | 16.4 µM (active)
34 | COc1cc(NC(=O)C2CC(c3ccccc3O)=NO2)c(OC)cc1Cl (stereo not drawn) | -15 | –
35 | CC(Oc1ccccc1)C(=O)NN1Cc2ccccc2C1=N (stereo not drawn) | 4.93 | –
36 | Cc1ccc(NC(=O)COC(=O)CN2CCCCCC2=O)c(C)c1 | -13.6 | –
37 | C/C(Cc1ccccc1)=N\NC(=O)CNC(=O)c1ccc2c(c1)OCCO2 | -18 | –
38 | Cc1ccc(S(=O)(=O)N(CCc2ccccc2)c2ccc3c(c2)C2CC3CCN2C(=O)OCc2ccccc2)cc1 (stereo not drawn) | – | 9.2 µM (active)
39 | COc1ccc(-c2ccc(C(=O)NC(C)C)c3occc23)c(C)c1 | – | 16.4 µM (active)
40 | O=C(c1ccc2c(c1)OCO2)N1CCOCC1 | 0.596 | –
41 | COc1cccc(NC(=O)c2ccc(S(=O)(=O)N(C)C)cc2)c1 | 2.12 | –
42 | CCCC(=O)Nc1ccc2c(c1)nc(CCNC(=O)c1ccco1)n2C | -9.29 | –
43 | O=C(COC(=O)/C=C/c1ccc(Br)o1)Nc1cccc(S(=O)(=O)N2CCOCC2)c1 | 9.84 | –
44 | COc1ccc(-c2nnc(SC(C)C#N)o2)cc1 (stereo not drawn) | -7.87 | –
45 | Cc1cnc(-n2ncc(C(=O)N3CCN(C(C)C)CC3)c2-c2ccco2)nc1-c1ccc(F)cc1 | -15.8 | –
46 | Cn1nc(C(C)(C)C)c(NC(=O)c2sccc2Cl)c1C(C)(C)C | -23.7 | –
47 | N#CCCC(C#N)(c1cccnc1)N1CCOCC1 (stereo not drawn) | -1.39 | –
48 | CCOC(=O)C(=O)Nc1nc(-c2ccccc2)c(CC)s1 | 8.26 | –
49 | Cc1nn(-c2ccccc2)c(Cl)c1C(=O)Nc1ccccc1 | -11.2 | –
50 | O=c1cc(CSc2ccc(Cl)cc2)nc(N2CCOCC2)[nH]1 | -8.75 | –
51 | CCCCCCCCCCCCN1C(=O)CSC1c1cccnc1 (stereo not drawn) | – | 16.4 µM (active)
52 | CC(C)OCC(O)CN1CCN(C(c2ccccc2)c2ccccc2)CC1 (stereo not drawn) | -29.4 | –
53 | CC/C(O)=N\S(=O)(=O)c1ccc(N=NN(C)C)cc1 | -6.75 | –
